Measurements taken from PubChem BioAssay.
Records with an inconclusive call do not appear. Active and inactive are the calls of the source.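 The calls were made as follows, unless noted: active = RAM network inhibition above 8.4% in each of two replicates, 3 SD over the compound average; inconclusive = above 8.4% inhibition in only one replicate; inactive = 8.4% inhibition or less in each replicate.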

What was measured:
[1] = reducers of endogenous Her2 protein level, primary screen, SKBR3 breast tumor cells, AlphaScreen, ATP viability (AID 461;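 active = Her2 level under about 52% in both replicate screens, with viability over 70% of control, limit read from the data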;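 as to Her2 level: lower value means less Her2 protein in the cells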;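 as to viability: percent of carrier control wells set as 100% viability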); settings: 18-24 h, measured here: SKBR3 viability, ATP luminescence, at 10 µM
[2] = target: Receptor tyrosine-protein kinase erbB-2 (Homo sapiens) (UniProt P04626); assay: as above; settings: 18-24 h, at 10 µM, stronger effect = lower value
[3] = SK-BR-3 cell growth inhibitors, pilot screen, 24 h, human (AID 572;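 active = viability at or below 10% of carrier control in both of two separate runs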;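 also: compound exposure lasted between 18 and 24 h rather than exactly 24 h; 100% = carrier-treated control wells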); settings: SK-BR-3 viability, CellTiter-Glo luminescence, at 10 µM, stronger effect = lower value
[4] = growth inhibitors of H69AR lung tumor, primary screen, human, duplicate replicates (AID 580;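 active = viability at or under a set limit in both replicates, limit being median viability minus 3 SD, cut at about 48% in these data, passing the limit was not always enough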;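 also: 100% = mean luminescence of untreated wells and 0% = no signal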); settings: H69AR lung tumor cells viability, ATP luminescence, 72 h; at 10 µM; stronger effect = lower value
[5] = reversal of MRP1-mediated doxorubicin resistance, pilot screen, H69AR cells, doxorubicin co-treatment (AID 601;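 active = viability loss from added drug above about 55%, and viability with drug at most 40%, in both replicates, limit read from the data, passing the limit was not always enough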); settings: CellTiter-Glo, 72 h, at 10 µM; for differential viability (reversal): stronger effect = higher value
[6] = 384-well plate pilot, post-Golgi transport modulator project, inhibition of yeast transport mutant growth (AID 636; in the data active = inhibition above about 31%); settings: absorbance 615 nm, about 18 h, stronger effect = higher value
[7] = growth suppression of yeast trafficking mutant, preliminary HTS, modulators of trafficking downstream of Golgi apparatus project, 1536-format plate, OD 615 nm (AID 637; in the data active = inhibition above about 30%); settings: yeast transport mutant growth, absorbance 615 nm, 18 h; stronger effect = higher value
[8] = OD615 S. cerevisiae growth inhibition, permissive medium, pilot counter-assay, permissive growth control for S. cerevisiae lifespan shortening project (AID 705;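 active = growth inhibition above 25% in both replicates, a cutoff set 3 SD above the mean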); settings: OD615, 24 h, at 10 µM, stronger effect = higher value
[9] = Restrictive medium S. cerevisiae growth inhibition, OD615, pilot screen of yeast lifespan reduction project, restrictive growth control (AID 706;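 active = growth inhibition above a set limit, 3 SD over mean compound inhibition, in both replicates, cut at about 43% in these data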;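 also: modified DeaD lifespan yeast strain shifted to restrictive glucose medium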); settings: OD615, 48 h, at 10 µM, stronger effect = higher value
[10] = viability gain of MRP-1-high H69AR cells under doxorubicin, pilot screen, MRP-1 activator project, CellTiter-Glo, duplicate (AID 807;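 active = viability increase at or above a cutoff of the median across tested compounds plus 3 SD, cut at about 8.5% in these data, passing the limit was not always enough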;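 also: compound pretreatment 18-22 h then 72 h combined with doxorubicin; 0% = doxorubicin alone and 100% = vehicle without doxorubicin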); settings: H69AR viability with doxorubicin, CellTiter-Glo luminescence; at 10 µM; stronger effect = higher value
[11] = growth suppression of beta-catenin knockout HCT116, pilot screen, human colon tumor cells (AID 823;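 active = cell viability at or below a set limit in both duplicate runs, the limit being the all-compound median minus 4 SD, cut at about 23% in these data, passing the limit was not always enough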;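 also: 0% = wells killed by 20 µM Hyamine and 100% = untreated DMSO cell wells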); settings: CellTiter-Glo, 60 h, at 10 µM, stronger effect = lower value
[12] = growth suppression of PTEN-deleted HCT116, pilot screen, cell-based, HCT116 clonal line, CellTiter-Glo (AID 824;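 active = viability at or below 27.92% in each of two runs, the all-compound median minus 4 SD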;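 also: 0% = 20 µM Hyamine control and 100% = vehicle cell control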); settings: 60 h, at 10 µM, stronger effect = lower value
[13] = inhibitors of the yeast RAM network, pilot screen, dse1pr::URA3 reporter, 5-FOA selection (AID 869;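 active = inhibition over a set limit, the all-compound mean plus 3 SD, in both replicate runs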;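 also: 0% = DMSO wells with no growth and 100% = 10 µM 1-NA-PP1 with full growth; RAM network block rescues cells from 5-FOA so hits raise OD615 growth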); settings: S. cerevisiae dse1pr::URA3 5-FOA growth, OD615, 2 d; at 10 µM; stronger effect = higher value; strain carries analog-sensitive mutant Cbk1 kinase
[14] = RAM signaling pathway blockade in yeast – S. cerevisiae, Pdr1DBD-CYC8 efflux-inhibited sensitized strain, primary screen (AID 1298);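 also: 0% = DMSO untreated cells without growth and 100% = 10 µM 1-NA-PP1 full growth; higher means more yeast growth rescued from 5-FOA killing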; settings: S. cerevisiae cbk1-as DSE1-URA3 strain, 5-FOA growth OD615, 2 d; at 50 µM; stronger effect = higher value
[15] = HUVEC growth inhibition – cell-based, human, primary screen (AID 575;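 active = viability at or below 30% in both replicate assays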;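 also: 100% = median of untreated cell wells with 0.1% DMSO on each plate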); settings: HUVEC proliferation, CellTiter-Glo luminescence, 72 h; at 10 µM; stronger effect = lower value
[16] = H69AR cells + 2 uM doxorubicin, measured here: viability with 2 uM doxorubicin, stronger effect = lower value
[17] = H69AR cells, compound alone cytotoxicity

Sequence of Receptor tyrosine-protein kinase erbB-2 (Homo sapiens) (P04626 whole entry, looked up): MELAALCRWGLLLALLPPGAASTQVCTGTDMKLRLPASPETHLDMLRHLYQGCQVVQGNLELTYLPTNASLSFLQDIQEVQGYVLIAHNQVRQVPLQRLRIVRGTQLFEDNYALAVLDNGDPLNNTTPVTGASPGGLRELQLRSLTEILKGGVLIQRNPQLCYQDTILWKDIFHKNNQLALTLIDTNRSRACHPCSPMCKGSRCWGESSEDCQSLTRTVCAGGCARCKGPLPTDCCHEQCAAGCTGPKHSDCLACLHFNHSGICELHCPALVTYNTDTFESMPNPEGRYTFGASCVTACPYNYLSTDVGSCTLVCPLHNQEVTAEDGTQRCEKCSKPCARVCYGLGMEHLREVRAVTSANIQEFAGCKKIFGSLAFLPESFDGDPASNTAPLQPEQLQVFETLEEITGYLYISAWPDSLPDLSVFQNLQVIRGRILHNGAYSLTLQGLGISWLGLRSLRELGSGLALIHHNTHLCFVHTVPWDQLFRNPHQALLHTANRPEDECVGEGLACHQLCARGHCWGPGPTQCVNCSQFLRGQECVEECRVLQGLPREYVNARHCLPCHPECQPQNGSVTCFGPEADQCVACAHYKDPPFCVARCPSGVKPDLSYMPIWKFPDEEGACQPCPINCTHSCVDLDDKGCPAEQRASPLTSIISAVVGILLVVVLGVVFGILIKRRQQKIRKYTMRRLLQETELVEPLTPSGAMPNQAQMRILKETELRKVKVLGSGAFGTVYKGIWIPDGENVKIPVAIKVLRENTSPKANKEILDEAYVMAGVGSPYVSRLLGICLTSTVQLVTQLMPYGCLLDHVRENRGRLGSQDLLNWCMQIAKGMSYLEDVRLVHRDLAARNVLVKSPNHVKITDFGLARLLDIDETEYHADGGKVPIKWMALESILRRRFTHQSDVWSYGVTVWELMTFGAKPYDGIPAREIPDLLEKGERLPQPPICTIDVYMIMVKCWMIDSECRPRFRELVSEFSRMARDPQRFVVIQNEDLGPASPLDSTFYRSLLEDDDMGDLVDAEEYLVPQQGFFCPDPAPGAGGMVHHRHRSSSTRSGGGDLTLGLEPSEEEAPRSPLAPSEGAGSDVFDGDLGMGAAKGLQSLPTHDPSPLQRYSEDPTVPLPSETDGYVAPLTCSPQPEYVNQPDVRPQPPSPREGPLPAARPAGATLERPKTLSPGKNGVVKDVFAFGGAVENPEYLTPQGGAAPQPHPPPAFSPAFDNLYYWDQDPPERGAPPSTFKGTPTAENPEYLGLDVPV

Row | SMILES | viability [1] [%] | Her2 level [2] | viability [3] | viability [4] | differential viability (reversal) ([5]; H69AR cells + 2 uM doxorubicin) | viability [5, 16] [%] | viability [5, 17] [%] | inhibition [6] | inhibition [7] | growth inhibition [8] | growth inhibition [9] | viability increase [10] | viability [11] | viability [12] | inhibition [13] | RAM network inhibition [14] | viability [15]
1 | Cc1ccccc1-c1nc(CN2CCC(C(=O)NC3CCN(Cc4ccccc4)CC3)CC2)c(C)o1 | 91 | 77.5% (inactive) | 91% (inactive) | 86.3% (inactive) | 7.26% (inactive) | 79 | 86.3 | -5.87% (inactive) | 3% (inactive) | -8.2% (inactive) | -3.5% (inactive) | -7.96% (inactive) | 6.4% (active) | 9.9% (active) | 1.26% (inactive) | 1.75% (inactive) | 
2 | O=C(CS(=O)(=O)c1cn(Cc2ccc(F)cc2)c2ccccc12)N1CCCCC1 | 92 | 88.5% (inactive) | 92% (inactive) | 99.9% (inactive) | 11.9% (inactive) | 88 | 99.9 | -5.68% (inactive) | -5.17% (inactive) | -24.1% (inactive) | -12.8% (inactive) | -3.63% (inactive) | 82.4% (inactive) | 82.9% (inactive) | 2.3% (inactive) | 5% (inactive) | 
3 | COC(=O)c1ccc(NC(=O)C2C3CCC(C3)C2C(=O)O)cc1 (centres undefined) |  |  | 96% (inactive) | 90.4% (inactive) | 0.415% (inactive) | 90 | 90.4 | 2.13% (inactive) | 6.55% (inactive) | 10.2% (inactive) | 1.67% (inactive) | -2.31% (inactive) | 93.7% (inactive) | 93.6% (inactive) | 1.04% (inactive) | 1.43% (inactive) | 113% (inactive)
4 | COc1ccc(Nc2ncnc3c2cnn3-c2ccccc2)cc1OC | 82.5 | 91% (inactive) | 82.5% (inactive) |  | -31% (inactive) | 73.7 | 42.7 | 0.27% (inactive) | -9.33% (inactive) | -4.18% (inactive) | -24.4% (inactive) | -0.97% (inactive) | 107% (inactive) | 97.7% (inactive) | 0.635% (inactive) | 5.61% (inactive) | 59.4% (inactive)
5 | Cc1cc(/C=N/n2cnnc2)c(C)n1-c1cccc(Cl)c1 | 84 | 92% (inactive) | 84% (inactive) | 86.4% (inactive) | 20.5% (inactive) | 65.9 | 86.4 | -5.26% (inactive) | 3.83% (inactive) | -2% (inactive) | 22.7% (inactive) | -3.15% (inactive) | 83.7% (inactive) | 73.2% (inactive) | 2.75% (inactive) | 2.81% (inactive) | 
6 | Cc1cc(=O)oc2c1ccc1oc(/C(=N/O)c3ccccc3)c(C)c12 | 84 | 112% (inactive) | 84% (inactive) | 74.5% (inactive) | -17.2% (inactive) | 91.7 | 74.5 | 8.46% (inactive) | 17.2% (inactive) | -11% (inactive) | 10.6% (inactive) | 5.23% (inactive) | 80.8% (inactive) | 65.4% (inactive) | 0.035% (inactive) | 9.44% (inactive) | 
7 | CC(C)CCSc1nc2c(c(=O)[nH]c(=O)n2C)n1CCCc1ccccc1 | 87.5 | 71% (inactive) | 87.5% (inactive) |  | -8.95% (inactive) | 58.9 | 50 | -3.73% (inactive) | 4.17% (inactive) | -11.8% (inactive) | -9.37% (inactive) | -4.55% (inactive) | 68.8% (inactive) | 59.1% (inactive) | 3.84% (inactive) | 9.02% (inactive) | 46.7% (inactive)
8 | COc1ccccc1S(=O)(=O)Cc1ccc(C(=O)NCCN2CCCCCC2)o1 | 71 | 102% (inactive) |  | 102% (inactive) | 11.8% (inactive) | 90 | 102 | -0.9% (inactive) | -1.33% (inactive) | 2.4% (inactive) | -14.5% (inactive) | -2.82% (inactive) | 104% (inactive) | 104% (inactive) | 1.38% (inactive) | 7.66% (inactive) | 97.5% (inactive)
9 | C/C=C/COC(=O)c1[nH]c2c(c1C)C(=O)CC(c1ccco1)C2 (centres undefined) | 80.5 | 62% (inactive) | 80.5% (inactive) | 24.4% (active) | -15.9% (inactive) | 40.2 | 24.4 | -2.67% (inactive) | -3.28% (inactive) | -4.97% (inactive) | -2.88% (inactive) | -4.93% (inactive) | 16.6% (active) | 19.8% (active) | 0.985% (inactive) | 0.51% (inactive) | 
10 | CC1CCCCN1S(=O)(=O)c1ccc(NC(=O)c2cccs2)cc1 (centres undefined) | 73.5 | 83% (inactive) | 73.5% (inactive) | 85.5% (inactive) | 1.84% (inactive) | 83.6 | 85.5 | -1.17% (inactive) | -13.2% (inactive) | -8.63% (inactive) | -13.5% (inactive) | -4.32% (inactive) | 76.2% (inactive) | 82% (inactive) | 1.48% (inactive) | 0.93% (inactive) | 
